In all, about 53,000 sequences went through this assay and about 3,700 (7%) were called active. Shown is part of a subset that was picked to be rich in actives. Unmarked numbers belong to inactive results.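 Rule for the calls: active = gene knockdowns whose robust z-score for IL-1 alpha signal is at least 2 or at most -2, so actives lie on both sides; inactive = the rest.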

This passage reports z-score results from PubChem BioAssay AID1508600 (Functional Genomics Laboratory (NCATS/FGL), 2020).

This experiment in a line: Components of the Cytosolic LPS Sensing Pathway: Gene Identification via Genome-wide siRNA Screen.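 Note: robust z of the log signal after scaling to non-targeting control siRNA wells of the plate.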 The conditions noted are these: RAW264.7 macrophages, IL-1a HTRF, actives lie on both sides, screened at 100 nM (by protocol), cells primed 5 h with Pam3CSK4 first. The gist of the method:
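Three distinct siRNAs per gene were tested singly at 100 nM in RAW264.7 macrophages. Following Pam3CSK4 priming and 24 hour LipidA transfection, IL-1a secretion was read by HTRF.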
CCCUUGCUACAAUGAUGCCTT against Mfge8: the z-score is 2.56 (active).

Regarding GGAUUAAACCUUUUAACCGTT against Emilin3, the z-score is -0.251.

For the sequence CCAUUCAAUGGUAACUGAATT against Olfr229, the z-score is -0.382.

Regarding GGCAGUUGAUUCCUUUAAATT against Baz1a, the z-score is 0.0425.

For the sequence UGCAUGGACUUACGAAAGATT against Tas2r115, the z-score was 0.454.

GCAUUCGAAGCUCUUCUAATT against 4930474M22Rik: the z-score was -1.89.

Consider GGCCAAGUCUGGAAUCACUTT against Angel2, for which the z-score was -2.42 (active).

With GGCAUUUCGUGGAUCACCGTT against Mtg2, the z-score is -1.56.

On to GCUGAGACUUCGAGCCUAUTT against Polr2c, for which the z-score is -0.976.

Consider CGUUAAAUGGCAGUACAGATT against Qk, for which the z-score is 0.388.

With CCUGUAAUGAGUAUGACAUTT against Commd10, the z-score is 0.397.

As to GCUUAGAUCUUACCCACCCTT against Ptcra, the z-score was 2.52 (active).

Take GGAGGAAAACAAACCACAGTT against Tpbpa: the z-score was 0.0817.

For the sequence GCAGCUUUGAAAUUGUCCATT against Stard5, the z-score is -1.72.

Regarding CCUACAGUGACCUUUCCCGTT against Apcs, the z-score is -1.22.

Turning to GGUUCAGAUCCACAGCCAGTT against Asic2, the z-score was -2.12 (active).

In the case of CGUAGUCGAUUCAGGAGAGTT against Gm10439, the z-score is -0.356.

For GGUAUUAGUAUGUAUCUUCTT against Olfr135, the z-score was 0.305.

For the sequence GGGAGGAAAUUAAAUUUCATT against Hif1an, the z-score is -0.223.

For GGAAAUCACCAUGCCCUCUTT against S100a8, the z-score is -0.0382.

With GCCACGCAAUAAAGCAUCUTT against Sars, the z-score is -0.284.

Take GGUCAUUUGUUUUCAGGGATT against Tfdp2: the z-score was 3.07 (active).

Take GGACAGAUGGAAUAGUGAATT against Klra10: the z-score is -0.657.

Turning to CCAUGGUCUAGCACAGUGGTT against Cpn2, the z-score is -0.079.

With GGAAGAGCCAGUGGUAUAATT against Ccdc171, the z-score was 0.164.

For the sequence GCAUGUAGACUACAACGUGTT against Myoz1, the z-score is -1.27.

Turning to CGGGACACUUGAAUUGGCUTT against Frmd4a, the z-score is -2.25 (active).

Regarding GGCUGUGAAGAACUGGCAGTT against Rnaseh2a, the z-score was 1.85.

For GCAGAGGCUCGUCCAUAUATT against Dnpep, the z-score was -0.205.

For the sequence GUGGUUGAACGGGAAUUUGTT against Gm11487, the z-score was 0.542.

For GGAAUGCAUGAUGAUGUCATT against Prl7a2, the z-score is -0.783.

Turning to GGACUUCAUCAACAACAUCTT against Nsmce1, the z-score is 0.459.

Regarding GGGAUAGUGUUCCUUAUCUTT against Neu1, the z-score was -2.6 (active).

For the sequence GGAACAGUUCCUUGUGGUUTT against Uqcrh, the z-score was 0.935.

Consider GGGUGCAUAAGCAAGCUGUTT against Nkiras2, for which the z-score was -0.992.

For GGAAACAUAACCUUCAAUGTT against Wdr3, the z-score is 1.13.

For the sequence GGUUCUGGAAGAAGAAAAGTT against Irgq, the z-score was 1.31.

Consider GGAGCCUAUACUGAUUUAUTT against Tomm7, for which the z-score was 2.13 (active).

In the case of CCAAUGAUAGACUUUAUACTT against Adgrv1, the z-score is -0.252.

Regarding GGAAAGUAACUAAAGGCAATT against Arl8b, the z-score is 0.274.

Turning to GCCUUCGUCUCCAAGUAUATT against Plagl1, the z-score is -0.305.

Regarding GCCUUCUUGAACUGAAAGATT against Spc24, the z-score was -2.04 (active).

Consider GGAUCAUCCAAGUGUUCCGTT against Olfr555, for which the z-score is 1.51.

As to GGCCUUGUAUAAAACACAUTT against Pah, the z-score was 0.293.

As for GGACUUCUCUGGGACUUCATT against Syt9, the z-score is 0.406.

On to CCUAUCAAAUUAAAUGCGCTT against Muc13, for which the z-score is -0.6.

As to GCUGGACACGGAAGGUAUATT against Igsf8, the z-score is -0.595.

Regarding GCUCCAACAAGGCAUAAAATT against Dis3, the z-score was -1.71.

GGGCAUAGUGACCAGGUUATT against Fgf14: the z-score is 2.67 (active).

Turning to GGACCUGUUUUGGAAAUAUTT against Jchain, the z-score was -0.613.

In the case of GGACACUCAAUGAAAUCUATT against Foxp3, the z-score was 1.21.

Take GGAUCAAGCCGAACAGUUCTT against Pigk: the z-score is 2.34 (active).

For CCCUCACAACUUGAAGGACTT against Ccnk, the z-score is -0.882.

Take GGCUUGAUCUUCGUAGUGGTT against Arf1: the z-score was 0.132.

As for GGAGAAGGAUGGAGUGUUUTT against Brms1l, the z-score is 1.8.

On to GGUGACUAACGAGAUCAUUTT against Slc19a1, for which the z-score is 0.913.

On to GGACAGUGGAAGGAAUCCATT against 2310033P09Rik, for which the z-score was -2.91 (active).

In the case of “GGCCAACUAGGGUGUUUGUTT against Tsx”, the z-score was 0.182.

For CCGAAGCAUUUUCCCAUCUTT against Slc22a20, the z-score is -0.293.

Take CCUUGGGACUGACUGUAAGTT against Ptrh2: the z-score was -0.887.

Consider GGUUACGUGUUUGUAUCUATT against Higd1a, for which the z-score is -0.395.

As for GGGCAUGAUUUUCACUUCCTT against Gpr150, the z-score is 0.79.

Consider CCCUGUACCUAGCUCAAGATT against Ecel1, for which the z-score is -0.693.

As to GGAAGACAAAGUCUGGGUGTT against Hpx, the z-score was -0.915.

Turning to GGACUUGACCUCAAGGGAATT against Sox6, the z-score was 2.35 (active).

Regarding GGAAAAUGUUGAAGUGGAATT against Ndufa5, the z-score is -0.805.

For GGUCAACCUCAAAGUCUUUTT against Il17a, the z-score was 0.581.

As for GGACCUUUUGUGAACUUACTT against E2f3, the z-score was 4.53 (active).

Turning to CCGCACAGACCAUAGUAGATT against Pudp, the z-score is 0.261.
